Several values for one entry are separate records, joined by “and”; a condition that tells them apart may be missing. Identical values can stand only once. Records with an inconclusive call do not appear. Where a call stands in place of a potency, no number is given. Where a structure was tested more than once in an assay, its records may differ in their call. Activity calls are given as the source filed them. Calls follow the shape of the dose curve; as a rule, active = well fitted inhibition curve with a large enough effect in the repeat runs; inconclusive = weak or mixed curves, or effect the other way; inactive = no such curve, though single readings can be large or run the other way.
Biological target: Nuclear receptor subfamily 1 group I member 3 (Homo sapiens) (UniProt Q14994)
Sequence (Q14994 whole entry, looked up): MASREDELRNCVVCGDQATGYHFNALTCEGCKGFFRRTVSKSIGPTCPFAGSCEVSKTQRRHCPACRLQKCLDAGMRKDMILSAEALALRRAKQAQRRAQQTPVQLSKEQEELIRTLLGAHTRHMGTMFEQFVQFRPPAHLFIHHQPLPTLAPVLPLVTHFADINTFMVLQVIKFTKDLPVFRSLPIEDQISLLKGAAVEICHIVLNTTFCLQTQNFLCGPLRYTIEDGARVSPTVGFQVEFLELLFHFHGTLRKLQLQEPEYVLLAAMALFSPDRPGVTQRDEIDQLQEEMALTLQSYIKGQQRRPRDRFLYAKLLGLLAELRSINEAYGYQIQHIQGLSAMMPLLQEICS
Assay: qHTS assay to identify small molecule antagonists of the constitutive androstane receptor (CAR) signaling pathway (AID 1224838);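 also: HepG2 cells stably expressing hCAR with CYP2B6 luciferase reporter stimulated by CITCO; nearly all actives have a fitted effect of over 40% in size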
Settings: HepG2-CYP2B6-hCAR luciferase, CITCO-stimulated, 24 h; series mostly up to 92.4 µM
From the text: U.S. Tox21 Program National Center for Advancing Translational Sciences [NCATS] NIH Chemical Genomics Center [NCGC] U.S. Environmental Protection Agency [EPA] National Institutes of Environmental Health Sciences [NIEHS] National Toxicology Program [NTP] U.S. Food and Drug Administration [FDA] Tox21 Assay Overview: The constitutive androstane receptor (CAR) is a nuclear receptor which regulates multiple drug metabolizing enzymes (DMEs) and transporters. Activating CAR will generally increase the transcription and subsequent translation of CYP2B6 and CYP3A4. These two DMEs represent about 50% of the drug metabolizing potential in the body. When CAR is deactivated, the metabolizing potential in the body will decrease, subsequently increasing the toxicity in the body or lowering the therapeutic potential of a pro-drug. Recently, there have also been studies performed indicating CARs role in energy metabolism and cancer therapy. Therefore, inhibiting CARs activity could have a potential effect on diabetes and cancer. Identifying environmental toxins and compounds which modulate CAR, through the use of the Tox21 10K compound collection, will be an important step in determining the toxicity and potential therapeutic effects these factors will have on the human body.
Tox21 Assay Protocol Summary: A double-stable (hCAR and CYP2B6-2.2kb) transfected cell line, derived from human hepatoma (HepG2) cells, was utilized for the duration of the quantitative high-throughput screens. The HepG2-CYP2B6-hCAR cells suspended in DMEM culture medium supplemented with 10% FBS, 5 ug/mL blasticidin, 0.5 mg/mL geneticin, 100 U/mL penicillin and 100 ug/mL streptomycin were dispensed at 2500 cells/4 uL/well in 1536-well white solid bottom plates using a Multidrop Combi. After the assay plates were incubated at 37 C/5% CO2 for 4 hrs, 23 nL of compounds at 15 concentrations (from 5-48 columns) or positive control (from 1 to 4 columns) were transferred to the assay plates using a Pintool station. One uL of CITCO, was added using a Flying Reagent Dispenser to generate a final concentration of 50 nM CITCO inside each well. After a 24 hr incubation period at 37 C/5% CO2, four uL of ONE-Glo reagent was added into the assay plates using a Flying Reagent Dispenser. After a 30 min incubation period at room temperature, the luminescence intensity in the assay plates was measured using a ViewLux plate reader.
Potency is read from the fitted curve at half-maximal effect.

Compound	Potency
CC(C)CC(C)(O)C#CC(C)(O)CC(C)C (stereo not given)	inactive
Nc1ncn([C@@H]2O[C@H](CO)[C@@H](O)[C@H]2O)c(=O)n1	inactive
Clc1nc(Cl)c(Cl)c(Cl)c1Cl	inactive
c1ccc(Nc2ccccc2)cc1	inactive
Nc1ncnc2nc[nH]c12	inactive
O=C(c1ccccc1)c1ccc(O)cc1O	inactive
COc1ccc(C(=O)CC(=O)c2ccc(C(C)(C)C)cc2)cc1	inactive
CCCc1c(OCCCCc2nn[nH]n2)ccc(C(C)=O)c1O	inactive
CC(=O)c1ccccn1	inactive
c1ccncc1	inactive
Nc1ccccc1N	inactive
O=Cc1ccccc1O	inactive
OC1CCCCCCCCCCC1	inactive
CC(=O)CC/C=C(\C)CCC=C(C)C	inactive
OC(CCl)CCl	inactive
c1cc(N(CC2CO2)CC2CO2)ccc1OCC1CO1 (stereo not given)	68.6 µM (active)
O=C(COc1ccc(Cl)cc1)N1CCN(Cc2ccc3c(c2)OCO3)CC1	inactive
O=C1OC2(c3cc(Br)c(O)c(Br)c3Oc3c2cc(Br)c(O)c3Br)c2c(Cl)c(Cl)c(Cl)c(Cl)c21	inactive
Cc1[nH]c(=O)c(C#N)cc1-c1ccncc1	inactive
CN(C)C(=N)N=C(N)N	inactive

Compound	Potency
O=C(Nc1ccc([N+](=O)[O-])cc1Cl)c1cc(Cl)ccc1O	inactive and 4.11 µM (active)
COC(=O)CCC(=O)OC	inactive
Cc1c(OCC(F)(F)F)ccnc1CS(=O)c1nc2ccccc2[nH]1 (stereo not given)	inactive
O=c1oc(=O)c2cc3c(=O)oc(=O)c3cc12	inactive
CCC(C)c1ccccc1O (stereo not given)	inactive
C=CC(C)(CCC=C(C)C)OC(C)=O (stereo not given)	inactive
CCCCC(CC)COC(=O)c1ccc(N(C)C)cc1 (stereo not given)	inactive
Cc1cccc(C(=O)O)c1	inactive
CCC(C)(O)CCCC(C)C (stereo not given)	inactive
COC(=O)Nc1nc2ccc(S(=O)c3ccccc3)cc2[nH]1 (stereo not given)	inactive
CCC(C)CO (stereo not given)	inactive
CCCCC/C=C/C=C/C=O	inactive
COC(=O)C1=C(C)NC(C)=C(C(=O)OCCN(C)Cc2ccccc2)C1c1cccc([N+](=O)[O-])c1 (stereo not given)	inactive
CCCCCCCCCC(=O)OC	inactive
Cc1ccc(C(=O)c2cc(O)c(O)c([N+](=O)[O-])c2)cc1	inactive
Cn1cnc([N+](=O)[O-])c1Sc1ncnc2nc[nH]c12	4.83 µM (active) and 11.9 µM (active)
CCCCOCCOCCOCCO	inactive
c1cc(-c2ccncc2)ccn1	inactive
CC(C)OC=O	inactive
O=C(/C=C/c1ccccc1)OCc1ccccc1	inactive
